In PubChem BioAssay AID1259339 (Broad Institute, 2017):
A number with no mark means an inactive call. Activity calls are given as the source filed them.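 Rule for the calls: active = fitted AC50 no higher than ten times the top tested dose (cut at about 90 µM in these data); inconclusive = flat curve with 30 to 70% signal loss, or bad fit; inactive = AC50 beyond ten times the top dose.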

Assay: AlphaLISA signal interference compounds, dose response, artefact control, biochemical, TruHit kit (AID 1259339)
Conditions: TruHit alphaLISA kit signal interference counterscreen; series mostly up to 80 µM
For `CCc1nc(OCc2ccco2)c2sc3nc4c(cc3c2n1)COC(C)(C)C4`, the AC50 was “inactive”. In the case of `c1coc(-c2cn3ccc4ccccc4c3n2)c1`, the AC50 is reported as 81.7 µM (active). With `Cc1nc(C)c(C(=O)Nc2ncc([N+](=O)[O-])s2)o1` the AC50 was 40.7 µM (active). With `CC(C)C(CC(=O)NCc1ccco1)c1ccco1` (configuration not stated) the AC50 was 66.5 µM (active). In the case of `NC(=O)C1(N2CCCCC2)CCN(c2ncc(NC(=O)c3ccccc3F)cc2C(=O)O)CC1`, the AC50 is reported as “inactive”. For `COc1cccc(NC(=O)CN(C)C(=O)c2cc3c(s2)CCC3)c1`, the AC50 was 74.6 µM (active). In the case of `Cc1ccc(C(=O)Nc2cnc(N3CCC(C(N)=O)(N4CCCCC4)CC3)c(C(=O)O)c2)cc1`, the AC50 is reported as “inactive”. In the case of `O=C(O)Cc1c[nH]c2cccc(O)c12`, the AC50 is reported as 11.3 µM (active). In the case of `Cc1ccc(C(=O)Nc2ccc(N3CCC(C(N)=O)(N4CCCCC4)CC3)c(C(=O)O)c2)cc1`, the AC50 is reported as “inactive”. For `CC1(C)Cc2ccccc2-c2nc(-c3ccccc3)oc(=O)c21`, the AC50 was 33.4 µM (active). In the case of `O=C(O)C1Oc2cc3ccccc3cc2O1`, the AC50 is reported as 30.2 µM (active). For `O=S(=O)(c1ccccc1)N1CC2CN(Cc3ccc(O)cc3)C2C1` (configuration not stated), the AC50 was “inactive”. In the case of `CCN1CCN(C(=O)c2cc(-c3ccco3)nc3ccccc23)CC1`, the AC50 is reported as > 160 µM. For `O=C1CC2(CCN(C(=O)Nc3ccccc3)CC2)CN1Cc1ccc(Cl)cc1`, the AC50 was “inactive”. With `Cc1cccc2nc(CSCc3ccco3)cn12` the AC50 was 74.7 µM (active). For `CCc1nccn1CCC(=O)N1C[C@H](CO)C[C@H](CN2CCCC2)C1`, the AC50 was “inactive”. With `O=C(O)c1ccccc1/C=N/NC(=O)c1cc(-c2ccco2)nc2ccccc12` the AC50 was 36 µM (active).
